Among the data in ChEMBL document CHEMBL3988442, “University of Dundee, Small-Polar-MMV Screening Library” (2021) are Percent Effect values, retold here.

This assay addresses AMP-activated protein kinase, AMPK (Homo sapiens) (UniProt P54646+O43741+P54619+Q9UGJ0+Q9Y478+Q13131+Q9UGI9). Kind of assay: AMP-dependent Kinase enzyme assay. An in vitro enzyme assay that detects ADP turnover that is directly proportional to AMPK activity. This uses naive AMPK that is activated during the assay with MK-8722. The class given is functional. Also on record: scale not given: direction of the effect not stated beside the values. The conditions noted are these: 30 µM.
Consider `CC(C)Cc1nc(C[S+]([O-])CC(=O)NCc2ccccc2)no1` (centres undefined), for which the Percent Effect was determined as 0.747%. On to `O=C(NCc1ccco1)N1CCC(n2cc(-c3ccccn3)nn2)CC1`, for which the Percent Effect is 0.674%. Under `CC(=O)NCCNC(=O)NCc1ccc(-n2ccc(C(F)(F)F)n2)cc1` stands -0.713%; under `CC1(C)OC(=O)N(CC(=O)N2CCC(c3ccccc3F)C2)C1=O` (centres undefined), 12.7%; under `Cc1ccc(C(=O)N2[C@@H]3CC[C@H]2CN(C)C(=O)C3)c(=O)[nH]1`, 8.78%. On to `Cc1cnc(C(=O)NCC2CCOc3ccccc3C2)cn1` (centres undefined), for which the Percent Effect was -2.4%. Take `Cc1ccccc1NC(=O)CCNC(=O)c1ccoc1`: the Percent Effect is -10.8%.

Consider `Cc1noc(C)c1CC(=O)N1CCCC(n2ccnc2C)C1` (centres undefined), for which the Percent Effect was -4.43%.

Take `O=C(CCn1ccc2ncccc2c1=O)N1CCCC1`: the Percent Effect was -3.54%.

For the molecule `CCNc1ncc(C(=O)NCc2csc(-c3cnccn3)n2)cn1`, the Percent Effect is -2.88%. On to `NC(=O)N1CCCCCC1C1CCN(c2nccc(C(F)(F)F)n2)CC1` (centres undefined), for which the Percent Effect was -5.81%. Under `Cn1ccnc1-c1cn(CCCc2nnc(N)s2)nn1` stands -15.1%. As for `Oc1ccc(Br)c(CNc2cccc(-c3nnc[nH]3)c2)c1`, the Percent Effect is 23.8%. Then `CC(C)COc1cncc(N2CCCC(CC(N)=O)C2)n1` (centres undefined), with 10.7%; and `CC(C)(C)NC(=O)c1cnc2n1CCCC2`, with 0.336%. With `Cc1noc(C2CCCN(Cn3cc(Cl)cn3)C2)n1` (centres undefined), the Percent Effect was determined as 10.4%. Then `O=C1NC(C(=O)NCc2cccnc2Oc2ccc(F)cc2F)CO1` (centres undefined), with 5.7%; and `CN(CCc1ccccn1)CCc1nccs1`, with 0.423%. Then `Cc1cc(C)c(C#N)c(NCCSc2nncn2C)n1`, with -0.426%. Regarding `CC1(C)CN(Cc2ccncc2)CCS1(=O)=O`, the Percent Effect is -9.12%. `Cc1cc(Cl)c(C)c(S(=O)(=O)N2CCN(Cc3ccncc3)CC2)c1Cl`: the Percent Effect is -2.88%. Then `CC(C)(C)c1nc(CNc2cc3c(cc2Cl)NC(=O)CO3)no1`, with 2.92%. Take `Cc1ccc(C(=O)NCc2cc(F)ccc2N2CCCN(C)CC2)o1`: the Percent Effect was found to be 9.19%. Under `Clc1cc(NCc2ncc[nH]2)nc2[nH]ccc12` stands 24.1%; under `Cc1nn(C)c2nc(N3CCCC3c3nccs3)sc12` (centres undefined), -1.47%. Under `CN(CC(O)C(F)(F)F)C(=O)Nc1cccc(Cn2cccn2)c1` (centres undefined) stands -3.22%. Under `CC(C)NC(=O)c1nc(Cn2c(C(F)(F)F)nc3ccccc32)no1` stands 6.13%; under `CC(C)c1nn(C)cc1CNCc1cccnc1N(C)C`, 0.312%; under `CCc1ccc2nc(-c3cnn(C)c3)cc(C(=O)N3CCCC3)c2c1`, 7.23%. `Cc1cc(C(=O)NC(C)Cc2ccc(N(C)C)cc2)n(C)n1` (centres undefined): the Percent Effect came out at 11.6%. Then `CN(C)c1ccc(C(=O)Nc2ccn(CCc3ccncc3)n2)cn1`, with 14.4%; and `CN(CC(=O)NCC(F)(F)F)Cc1cccc2c1OCCO2`, with 3.65%; and `CC(=O)Nc1ccc(CN2C[C@H]3CC[C@@H]2CN(c2ncccn2)C3)cc1`, with 13%. In the case of `CCC(C(=O)N(Cc1ccccc1OC)C1CC1)n1cccn1` (centres undefined), the Percent Effect came to 0.528%. Consider `O=C(c1c(F)cccc1F)N1CCC[C@@H]1Cn1c(=O)oc2ccccc21`, for which the Percent Effect was found to be 23.1%. Regarding `CC(C)c1nnc2n1CCN(Cc1cc(Cl)c3c(c1)OCO3)C2`, the Percent Effect came to 8.76%. Turning to `Cc1cc(N2CCC(n3cc(CN4CCC[C@@H]4CO)nn3)CC2)ccn1`, the Percent Effect was -0.25%.

In the case of `COc1cccc2ccc(N3CCC(O)(C(=O)O)CC3)nc12`, the Percent Effect stood at 1.15%. For the molecule `Cc1c(NC(=O)NCCO)cccc1OC1CCCC1`, the Percent Effect is -2.68%.
